Mdm2 MdmX PPI = human Mdm2/MdmX binding inhibition. inhibition, % at 8 µM. actives 3% (n = 330,000). SaOS-2 split-luciferase Mdm2/MdmX complementation, luminescence;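 active = inhibition of at least 50% at 8 µM in the primary screen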
Target sequence (O15151 whole entry, looked up): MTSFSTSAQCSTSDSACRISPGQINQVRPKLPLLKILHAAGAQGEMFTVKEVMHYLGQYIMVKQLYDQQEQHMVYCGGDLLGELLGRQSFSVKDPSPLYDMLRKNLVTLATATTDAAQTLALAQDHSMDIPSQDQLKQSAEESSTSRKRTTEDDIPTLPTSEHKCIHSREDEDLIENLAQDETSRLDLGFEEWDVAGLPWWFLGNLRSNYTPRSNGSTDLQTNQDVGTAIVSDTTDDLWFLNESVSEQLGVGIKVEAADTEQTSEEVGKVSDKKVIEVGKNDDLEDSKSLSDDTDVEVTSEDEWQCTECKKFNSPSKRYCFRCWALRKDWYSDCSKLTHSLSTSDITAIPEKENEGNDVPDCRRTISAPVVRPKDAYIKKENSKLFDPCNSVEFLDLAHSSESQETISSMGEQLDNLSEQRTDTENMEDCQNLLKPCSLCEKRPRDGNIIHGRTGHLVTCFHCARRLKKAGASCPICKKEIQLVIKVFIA
Target sequence (Q00987 whole entry, looked up): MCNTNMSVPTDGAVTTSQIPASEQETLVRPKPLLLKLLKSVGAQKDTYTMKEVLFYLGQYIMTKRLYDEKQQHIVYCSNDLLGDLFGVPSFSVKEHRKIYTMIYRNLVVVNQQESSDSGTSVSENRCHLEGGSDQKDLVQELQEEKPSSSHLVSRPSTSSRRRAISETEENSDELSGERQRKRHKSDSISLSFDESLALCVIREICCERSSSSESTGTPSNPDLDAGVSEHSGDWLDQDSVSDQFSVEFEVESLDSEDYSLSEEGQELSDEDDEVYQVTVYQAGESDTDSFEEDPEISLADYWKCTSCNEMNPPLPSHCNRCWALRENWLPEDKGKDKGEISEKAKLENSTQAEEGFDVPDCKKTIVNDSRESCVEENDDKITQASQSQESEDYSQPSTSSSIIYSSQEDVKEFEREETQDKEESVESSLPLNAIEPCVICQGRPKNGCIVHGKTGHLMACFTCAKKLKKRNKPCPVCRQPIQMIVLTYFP
CSC inhib = blocks cancer stem cells. cancer stem cell-like cells viability, luminescence. inhibition, % at 7.5 µM. AID 2717. actives 1.1% (n = 300,000); in the data active = inhibition above about 75%; inconclusive = no clear call, values can overlap the other calls; tested in HMLE shEcad cells
NR3A LBD binder = NR3A (human) ligand-binding domain modulation; actives 2.5% (n = 340,000); AID 1259313; NR3A LBD differential scanning fluorimetry, Tm shift; 0% = protein alone, 100% = glycine-bound protein; Tm shift relative to glycine control, % at 25 µM;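 active = melting temperature shift of at least 10% of the positive control shift, at one fixed dose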
Beta cell apopt = blocks beta cell apoptosis; INS-1E cytokine-induced death, ATP luminescence, 48 h; percent of positive-control rescue, neutral wells zero; protection from apoptosis, % (no concentration beside the values); actives 0.8% (n = 300,000);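 active = Every replicate reaches about 75%, or at least half do and their mean reaches it too, limit read from the data; inconclusive = At least half of replicates reach the limit but their mean does not; inactive = Under half of replicates reach the limit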;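 also: higher means more ATP so stronger rescue from cytokine killing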
Gli-Sufu antag = blocks Gli-Sufu signaling in a luciferase reporter; Sufu-KO-LIGHT fibroblasts, Gli luciferase reporter luminescence; inhibition, % at 5 µM; actives 0.74% (n = 340,000); AID 588413;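 active = inhibition above about 55%, limit read from the data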
MPTP inh = blocks calcium-induced mitochondrial swelling | isolated mouse mitochondria, Ca2+ swelling absorbance, 30 min | inhibition, % at 10 µM | actives 1.4% (n = 360,000);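 active = inhibition of 50% or more, scaled per plate between neutral and stimulator controls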
Mdm2-MdmX conf = human Mdm2/MdmX binding inhibition, confirmed; shares compounds with Mdm2 MdmX PPI; luminescent assay; inhibition, % at 8 µM; actives 55% (n = 10,000); in the data active = inhibition above about 40%
Full FLuc ctr = full-length luciferase inhibition in Mdm2/MdmX counter-screen. shares compounds with Mdm2 MdmX PPI. SaOS-2 full-length luciferase counterscreen, luminescence. inhibition, % at 8 µM. actives 77% (n = 6,200);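 active = mean inhibition at 8 µM reaching about 37%, which flags the compound as non-specific, limit read from the data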;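 also: p53-null SaOS-2 cells with luciferase driven by a doxycycline-inducible promoter; compound on cells about two nights before reading with doxycycline added after day one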
Numbers stand for hits; i = inactive; ? = inconclusive; nt = no result shown. Most compounds without a hit are left out; they make up all but 6.6% or so of the library.

SMILES	Mdm2 MdmX PPI	CSC inhib	NR3A LBD binder	Beta cell apopt	Gli-Sufu antag	MPTP inh	Mdm2-MdmX conf	Full FLuc ctr
COc1ccccc1C1CC(=O)Nc2cc3c(cc21)OCCO3 (stereo not given)	55.2	i	i	i	i	i	59.5	64.1
COc1ccccc1N1CCN(c2ccnc3cc(Cl)ccc23)CC1	56	i	i	i	i	i	64	55
CCN(CC)CCN(C(=O)/C=C/c1cccs1)c1nc2ccc(C)cc2s1	65	i	i	i	i	i	i	nt
Cc1ccc(-c2nc3cc(NC(=O)C(C)C)ccc3o2)cc1	i	i	i	i	i	i	nt	nt
O=C(CCl)N1c2ccccc2CCc2ccccc21	100.3	i	nt	i	nt	i	49.5	i
Cc1ccc(CSc2nc3ccccc3cc2C=O)cc1	64	i	i	i	i	i	65	80
COC(=O)c1nn(-c2ccccc2)c(Sc2ccc(C)cc2)c1/C=N/O	nt	nt	i	nt	i	i	nt	nt
O=C(Nc1nc2ccccc2s1)c1cc(-c2ccccc2)nn1-c1ccccc1	86.0	i	i	111.4	i	i	47.0	109.6
Cc1ccc(S(=O)(=O)N2CCOCC2)cc1NC(=O)CN(C)CC(=O)Nc1cccc(F)c1	nt	nt	nt	nt	nt	i	nt	nt
CN1CCN(c2nc(Nc3ccc(F)cc3)nc(Nc3ccc(F)cc3)n2)CC1	i	i	i	i	i	i	nt	nt
COc1ccccc1NC(=O)c1cc2c(CO)cnc(C)c2oc1=Nc1cccc(C(N)=O)c1	79	i	i	i	i	i	41	90
CC1CCCC(NC(=O)C2N(CCCN3CCCC3)C(=O)C3C(C(=O)Nc4ccc(Cl)cc4)C4C=CC32O4)C1C (stereo not given)	i	i	i	i	i	i	nt	nt
Cc1cc(C)n2c(Nc3c(C)cccc3C)c(-c3ccccn3)nc2n1	nt	nt	nt	nt	nt	i	nt	nt
COc1ccc(C(=O)NCc2ccccc2CN2CCCC2)cc1S(=O)(=O)Nc1ccc(C)cc1	i	i	i	i	i	i	nt	nt
C/C(=N\Nc1ccc([N+](=O)[O-])cc1[N+](=O)[O-])c1cccnc1	i	i	i	i	i	i	nt	nt
COc1cccc(CNc2ncc(C(=O)Nc3cc(OC)c(OC)c(OC)c3)c(C)n2)c1	55	i	i	i	i	i	57	48
Cc1cc(/C=C2/C(=O)NN(c3ccccc3)C2=O)c(C)n1-c1ccc(O)cc1	52	i	i	i	i	i	75	116
CC(=O)Nc1ccc(OCC(O)Cn2nc(C)c(C)c2C)cc1 (stereo not given)	i	i	i	nt	i	i	nt	nt
CC(C)n1c(SCC(=O)Nc2nc3c(s2)CCCC3)nc2c1c(=O)n(C)c(=O)n2C	59.5	i	i	i	i	i	i	39.9
Cc1cc(C)n(-c2nc(NCCCN(C)C)c3c4c(sc3n2)CCCC4)n1	54	i	i	i	i	i	i	nt
O=C(CCN1CCN(c2ccccc2F)CC1)Nc1cccc(F)c1	i	nt	i	nt	i	i	nt	nt
C[C@@H]1COC(=O)[C@@H](CC(=O)OC(C)(C)C)C/C=C\C[C@H](CC(=O)NCCO)C(=O)N1	i	i	i	i	i	i	nt	nt
CCOC(=O)N1CCN(C(=O)c2oc3ccc(S(=O)(=O)N4CCCCC4)cc3c2C)CC1	i	i	i	i	i	i	nt	nt
N#Cc1c(-c2ccccc2)c(C#N)c2nc3ccccc3n2c1N	54.7	i	i	i	i	i	47.9	48.2
O=C(O)c1cccc(COc2ccc3c(c2)CCC3)c1	68	i	i	i	i	i	78	i
SMILES	Mdm2 MdmX PPI	CSC inhib	NR3A LBD binder	Beta cell apopt	Gli-Sufu antag	MPTP inh	Mdm2-MdmX conf	Full FLuc ctr
Cc1noc(C)c1C(=O)N1CCC1(C)C(=O)NS(=O)(=O)c1cccc(OC(F)F)c1 (stereo not given)	nt	nt	nt	nt	nt	i	nt	nt
Cc1nc2c(C)cccc2cc1C(=O)N/N=C/c1ccc(N(C)C)cc1	50.1	i	i	i	i	i	49.4	57.2
COc1ccc2cc(C)c3nnc(SCC(=O)Nc4nc(-c5ccc(F)cc5)cs4)n3c2c1	86	i	i	i	i	i	i	nt
O=C(COc1ccccc1)NCC(=O)Nc1cccc2ccccc12	i	i	i	i	i	i	nt	nt
COCCNC(=O)C1CCCN(C(=O)c2ccc3c(c2)C(C)(C)CCC3(C)C)CC1 (stereo not given)	nt	nt	nt	nt	nt	i	nt	nt
COc1ccccc1N=Nc1c(C)n[nH]c1C	i	i	i	i	i	i	nt	nt
CC(=O)Nc1ccc(NC(=O)c2nc(S(=O)(=O)Cc3cccc(C)c3)ncc2Cl)cc1	86	91	i	i	i	i	66	51
COCCN(C(=O)COC(=O)/C=C/c1cccc(OC)c1)c1c(N)n(CC(C)C)c(=O)[nH]c1=O	i	nt	i	nt	i	i	nt	nt
COc1ccc(OCc2cccc(C(=O)O)c2)cc1	85	i	i	i	i	i	81	50
CCN(CC)CCCn1c2c(c(SCC(=O)Nc3ccc4c(c3)OCCO4)nc1=O)CCC2	i	i	i	i	i	i	nt	nt
COc1ccc(CNC(=O)C/C(C)=N/NC(=O)COc2ccc(C)cc2Br)cc1	56.8	i	i	i	i	i	i	nt
COCCOC(=O)c1[nH]c2c(c1C)C(=O)CC(c1ccccc1)C2 (stereo not given)	62	i	i	i	i	i	60	73
CS(=O)c1nc(-c2ccc(Br)cc2)cc(-c2ccccc2)c1C#N (stereo not given)	100	75	nt	i	i	i	87	i
O=C1NC[C@@H](CCCCN2CCN(CC3CCCCC3)C(=O)C2=O)N(CC2CCCCC2)C1=O	nt	nt	nt	nt	nt	i	nt	nt
CC(C)(C)c1ccc(Oc2ncccc2NC(=O)c2cccs2)cc1	i	i	i	i	i	i	nt	nt
COc1ccccc1-c1cc(C(=O)Nc2cc(C)nn2-c2ccccc2)no1	57	i	i	i	i	i	62	45
CC(C)(C)c1ccc(Cn2c(=O)cnc3ccccc32)cc1	71.5	i	i	i	i	i	77.3	i
CCN(CC(=O)Nc1c(F)cccc1F)C(=O)c1ccc2ccccc2n1	i	i	15	i	i	i	nt	nt
COc1cc(/C=N/NC(=O)c2cncc(Br)c2)cc([N+](=O)[O-])c1O	55.6	i	i	i	i	i	49.9	47.5
Clc1nc(-c2ccccc2)c2ccccc2n1	i	i	i	i	i	i	nt	nt

From PubChem BioAssay
